Screening data from PubChem.
Jurkat NFkB inh: inhibitors of induced NF-kB luciferase reporter, primary screen, TCR NF-kB activation inhibitor project, cell-based, luminescence, uHTS; Jurkat, PMA/ionomycin-induced NF-kB luciferase reporter; inhibition, % at 4 µM; 330,000 compounds, 0.53% hits; in the data active = inhibition above about 50%
A1 inh: caspase 3/7 activation in MEF A1-2A-BIM cells, primary screen, A1 inhibitor project, cell-based, luminescence, HTS; Caspase-Glo 3/7 luminescence, 3 h; percent of clofoctol response, vehicle zero; caspase activation, % (no concentration beside the values); 330,000 compounds, 0.066% hits; AID 2462, 2010;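 active = over half of replicate activation scores above 10%, or exactly half above 10 with the replicate mean above 10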
Beta cell apopt: inhibitors of cytokine-induced beta cell apoptosis, primary screen, luminescence; protection from apoptosis, % (no concentration beside the values); INS-1E cytokine-induced death, ATP luminescence, 48 h; percent of positive-control rescue, neutral wells zero; 300,000 compounds, 0.8% hits;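 active = Every replicate reaches about 75%, or at least half do and their mean reaches it too, limit read from the data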;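 note: 0% = cytokine-treated negative control wells and 100% = positive control rescue; higher means more ATP so stronger rescue from cytokine killing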
NTR1 agonist: agonists of human NTR1, primary screen, imaging, U2OS cells, beta-arrestin-GFP, high content. Neurotensin receptor type 1 (Homo sapiens), P30989. NTR1-U2OS beta-arrestin-GFP spot imaging, agonist mode. activation, % at 20 µM. 330,000 compounds, 0.17% hits;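 active = activation at or above 40% of the spot to cytoplasm intensity ratio, with at least 20 cells analyzed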;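 note: 0% = DMSO without peptide and 100% = 100 nM NTR1 peptide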
Target sequence (P30989 whole entry, looked up): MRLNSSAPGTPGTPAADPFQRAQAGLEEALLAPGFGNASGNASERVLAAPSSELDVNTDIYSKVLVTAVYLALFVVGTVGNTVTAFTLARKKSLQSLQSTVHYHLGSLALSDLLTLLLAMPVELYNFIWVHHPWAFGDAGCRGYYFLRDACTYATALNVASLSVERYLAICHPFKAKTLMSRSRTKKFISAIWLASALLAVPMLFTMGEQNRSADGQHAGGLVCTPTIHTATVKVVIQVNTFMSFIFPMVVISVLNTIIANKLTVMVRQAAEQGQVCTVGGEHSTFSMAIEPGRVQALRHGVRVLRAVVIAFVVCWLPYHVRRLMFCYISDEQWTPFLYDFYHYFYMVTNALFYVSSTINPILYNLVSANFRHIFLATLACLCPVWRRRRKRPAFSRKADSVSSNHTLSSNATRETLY
697 NFkB inh: inhibitors of PMA/ionomycin-induced NF-kB reporter, 697 cells, primary screen, B-cell NF-kB inhibitor project, cell-based, luminescence, uHTS; 697 B-cell NF-kB luciferase reporter, 16 h; inhibition, % at 4 µM; 330,000 compounds, 0.33% hits; AID 435022, 2010; in the data active = inhibition above about 35%
Mdm2-MdmX inh: inhibitors of human Mdm2-MdmX association, primary screen, cell-based, luminescence, split luciferase, SaOS-2, uHTS; Protein Mdm4 (Homo sapiens) + E3 ubiquitin-protein ligase Mdm2 (Homo sapiens), …; SaOS-2 split-luciferase Mdm2/MdmX complementation; inhibition, % at 8 µM; 330,000 compounds, 3% hits; AID 485346, 2010;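 active = inhibition of at least 50% at 8 µM in the primary screen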
Mdm2-MdmX conf: Mdm2-MdmX complex disruptors, retested hits, confirmation, luminescence, single concentration; shares compounds with Mdm2-MdmX inh; Mdm2-MdmX binding, luminescent assay; inhibition, % at 8 µM; 10,000 compounds, 55% hits; in the data active = inhibition above about 40%
Full FLuc ctr: full-length luciferase signal inhibition, confirmation, counter-screen for Mdm2/MdmX interaction inhibitor project, cell-based, single concentration, SaOS-2; SaOS-2 full-length luciferase counterscreen, luminescence; 6,200 compounds, 77% hits; inhibition, % at 8 µM; shares compounds with Mdm2-MdmX inh;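 active = mean inhibition at 8 µM reaching about 37%, which flags the compound as non-specific, limit read from the data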;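 note: p53-null SaOS-2 cells with luciferase driven by a doxycycline-inducible promoter; compound on cells about two nights before reading with doxycycline added after day one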
Active calls of the source: *. A selection: hits, their analogues and other compounds. The true share with any hit is near 3.8%.

`O=c1nc2cccc3c2=c(/c1=C(\O)c1ccccc1)c1ccccc1c3=O` gave Jurkat NFkB inh 9, A1 inh 0, Beta cell apopt 2, NTR1 agonist 5, 697 NFkB inh 17, Mdm2-MdmX inh 52* and Mdm2-MdmX conf 28.
Screening O[C@@H](c1cc(C(F)(F)F)nc2c(C(F)(F)F)cccc12)[C@H]1CCCCN1 returned Jurkat NFkB inh 15, A1 inh 2, Beta cell apopt -14, NTR1 agonist 16, 697 NFkB inh -22, Mdm2-MdmX inh 99*, Mdm2-MdmX conf 78* and Full FLuc ctr 47*.
`Nn1c(-c2cccs2)nc2sc3c(c2c1=O)CCCC3` gave Jurkat NFkB inh -136, A1 inh -4, Beta cell apopt 6, NTR1 agonist 17, 697 NFkB inh -163 and Mdm2-MdmX inh -130.
O=C(NC(=S)Nc1ccc2c(c1)C(=O)c1ccccc1C2=O)c1ccc(F)cc1 was read as Jurkat NFkB inh -66, A1 inh -4, Beta cell apopt 10, NTR1 agonist -1, 697 NFkB inh -102, Mdm2-MdmX inh 69* and Mdm2-MdmX conf -69.
For CCN1C(=O)[C@H]2[C@@H](c3ccc(-c4ccc(Cl)c(Cl)c4)c(OC)c3)N3CCCC[C@@]3(C(=O)OC)[C@H]2C1=O the results were Jurkat NFkB inh 5, A1 inh 0, Beta cell apopt -2, NTR1 agonist 0, 697 NFkB inh 7, Mdm2-MdmX inh 66* and Mdm2-MdmX conf 13.
CCCN1CCN(C(=O)C2CCN(S(=O)(=O)c3c(C)noc3/C=C/c3ccc(C)cc3)CC2)CC1 was read as Jurkat NFkB inh 23, A1 inh 1, Beta cell apopt 12, NTR1 agonist 4, 697 NFkB inh 3, Mdm2-MdmX inh 58* and Mdm2-MdmX conf 15.
CC1CCN(Cc2c(C(=O)N/N=C/c3cc(Br)ccc3O)nnn2-c2nonc2N)CC1 was read as Jurkat NFkB inh 37, A1 inh 0, Beta cell apopt 90*, NTR1 agonist 1, 697 NFkB inh -29, Mdm2-MdmX inh 85*, Mdm2-MdmX conf 83* and Full FLuc ctr 56*.
For CN(Cc1ccccc1)C(=O)COc1cccnc1[N+](=O)[O-] the results were Jurkat NFkB inh 0, A1 inh 0, Beta cell apopt 4, NTR1 agonist 0, 697 NFkB inh -2 and Mdm2-MdmX inh -9.
CC(C)(C)OC(=O)NCc1ccc(NC(=O)c2nc[nH]c2C(=O)NCCCCCCNC(=O)c2[nH]cnc2C(=O)Nc2ccc(CNC(=O)OC(C)(C)C)cc2)cc1 was read as Jurkat NFkB inh -3, A1 inh 0, Beta cell apopt 7, NTR1 agonist -1, 697 NFkB inh 2 and Mdm2-MdmX inh 8.
CN(C(=O)CSCC(=O)Nc1ccc(Cl)cc1)C1CCCCC1 was read as Jurkat NFkB inh 2, A1 inh 1, Beta cell apopt -5, NTR1 agonist -1, 697 NFkB inh 29 and Mdm2-MdmX inh 18.
For Cc1cc(C)c(N(C(=O)c2csnn2)C(C(=O)NC2CCCC2)c2ccncc2)c(C)c1 (centres undefined) the results were Jurkat NFkB inh 2, A1 inh 0, Beta cell apopt 0, NTR1 agonist -1, 697 NFkB inh 10 and Mdm2-MdmX inh 35.
Screening Cc1ccc(CN=c2c([N+](=O)[O-])nn(-c3ccc4c(c3)OCCO4)n2O)cc1 returned Jurkat NFkB inh -92, A1 inh -5, Beta cell apopt -7, NTR1 agonist 18, 697 NFkB inh -73 and Mdm2-MdmX inh -148.
`Cc1ccc2c(C(=O)CCl)c(C)[nH]c2c1` gave Jurkat NFkB inh 11, A1 inh 1, Beta cell apopt -44, NTR1 agonist 8, 697 NFkB inh 7, Mdm2-MdmX inh 92*, Mdm2-MdmX conf 77* and Full FLuc ctr 60*.
For COc1ccc(CCNC(=O)[C@H](C)NC(=O)N2CCn3c2nc2ccccc23)cc1OC the results were Jurkat NFkB inh 3, A1 inh 0, Beta cell apopt -3, NTR1 agonist -1, 697 NFkB inh 9 and Mdm2-MdmX inh -3.
CC(=O)NC(C(=O)c1ccccc1)N1CCCCC1 (centres undefined) was read as Jurkat NFkB inh -8, A1 inh 0, Beta cell apopt -2, NTR1 agonist 0, 697 NFkB inh -8 and Mdm2-MdmX inh 14.
CCOC(OCC)c1cc2ccccc2cn1 was read as Jurkat NFkB inh 13, A1 inh -3, Beta cell apopt -3, NTR1 agonist 4, 697 NFkB inh 7 and Mdm2-MdmX inh -24.
CC(C)C(=O)NNC(=O)c1c(O)c2ccccc2[nH]c1=O was read as Jurkat NFkB inh 3, A1 inh 0, Beta cell apopt -2, NTR1 agonist 1, 697 NFkB inh 7 and Mdm2-MdmX inh -12.
`Cc1ccccc1Nc1c(-c2cccnc2)nc2ccccn12` gave Jurkat NFkB inh 0, A1 inh 1, Beta cell apopt -21, NTR1 agonist 2, 697 NFkB inh 3 and Mdm2-MdmX inh 29.
N/C(=N\c1nc2ccccc2o1)NC(=O)c1ccc(F)cc1 was read as Jurkat NFkB inh -31, A1 inh 2, Beta cell apopt 12, NTR1 agonist -1, 697 NFkB inh -46, Mdm2-MdmX inh 67* and Mdm2-MdmX conf 8.
For CCCCn1c(SCC(=O)Nc2nccs2)nc2ccccc2c1=O the results were Jurkat NFkB inh -1, A1 inh 0, Beta cell apopt 1, NTR1 agonist 1, 697 NFkB inh 1, Mdm2-MdmX inh 65* and Mdm2-MdmX conf 4.
